Data on one sequence can be found in publication PMC7862700, “An all-to-all approach to the identification of sequence-specific readers for epigenetic DNA modifications on cytosine”.

Holding throughout (test): DAPPL (digital affinity profiling via proximity ligation, sequencing); 10 mM Tris-HCl pH 7.5, 50 mM NaCl, 1 mM DTT, 4% glycerol, room temperature, 30 min; GST-TFs on glutathione beads, 16-mer random dsDNA library, 0.1% formaldehyde crosslink after washing; high values mean tight binding
The target of one assay is T1, FLI1 (Homo sapiens, UniProt Q01543 1-452).
T1 sequence: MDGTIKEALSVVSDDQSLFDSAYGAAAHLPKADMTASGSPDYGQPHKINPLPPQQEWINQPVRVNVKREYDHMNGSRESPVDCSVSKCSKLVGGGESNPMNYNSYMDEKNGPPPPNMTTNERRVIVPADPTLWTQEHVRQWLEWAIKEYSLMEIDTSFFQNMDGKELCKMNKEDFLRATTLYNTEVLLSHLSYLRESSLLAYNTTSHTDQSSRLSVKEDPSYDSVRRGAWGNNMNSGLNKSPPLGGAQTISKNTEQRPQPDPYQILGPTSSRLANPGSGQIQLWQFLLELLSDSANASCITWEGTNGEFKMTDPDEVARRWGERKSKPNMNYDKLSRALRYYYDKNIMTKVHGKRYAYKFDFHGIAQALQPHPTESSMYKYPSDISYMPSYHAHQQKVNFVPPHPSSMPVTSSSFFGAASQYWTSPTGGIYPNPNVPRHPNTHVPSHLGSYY
As to conditions: protein: recombinant; tags: N-terminal GST; dsDNA, one strand shown. The method in brief:
(§1)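 Human transcription factors were made in yeast as GST fusions, captured on glutathione beads and barcoded with DNA. With a tag-only sample included, the pool was incubated with 200 nmole of a random double-stranded 16-mer DNA library in Tris/NaCl/DTT/glycerol buffer at room temperature for 30 min, then crosslinked with 0.1% formaldehyde after washing, ligated by proximity, amplified and sequenced. For binding signal, each hexamer's read frequency for a factor is divided by its frequency for the tag-only sample.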

Another assay has as its target T2, ELK1 (Homo sapiens, UniProt P19419 1-428).
T2 sequence: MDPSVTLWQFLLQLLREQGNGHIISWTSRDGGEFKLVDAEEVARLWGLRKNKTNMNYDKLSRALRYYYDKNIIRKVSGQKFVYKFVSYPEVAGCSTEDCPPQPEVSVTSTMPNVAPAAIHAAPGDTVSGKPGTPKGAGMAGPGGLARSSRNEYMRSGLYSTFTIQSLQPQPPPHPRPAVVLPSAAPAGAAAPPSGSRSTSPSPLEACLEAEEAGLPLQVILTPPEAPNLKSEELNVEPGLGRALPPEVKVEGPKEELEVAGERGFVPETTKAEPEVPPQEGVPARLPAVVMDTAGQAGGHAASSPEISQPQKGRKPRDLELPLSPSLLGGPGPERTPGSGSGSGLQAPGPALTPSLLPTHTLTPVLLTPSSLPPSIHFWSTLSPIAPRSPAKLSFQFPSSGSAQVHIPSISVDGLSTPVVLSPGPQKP
As to conditions: protein: recombinant; tags: N-terminal GST; dsDNA, one strand shown. The method in brief: as §1

The next assay has as its target T3, GABPA (Homo sapiens, UniProt Q06546 1-454).
T3 sequence: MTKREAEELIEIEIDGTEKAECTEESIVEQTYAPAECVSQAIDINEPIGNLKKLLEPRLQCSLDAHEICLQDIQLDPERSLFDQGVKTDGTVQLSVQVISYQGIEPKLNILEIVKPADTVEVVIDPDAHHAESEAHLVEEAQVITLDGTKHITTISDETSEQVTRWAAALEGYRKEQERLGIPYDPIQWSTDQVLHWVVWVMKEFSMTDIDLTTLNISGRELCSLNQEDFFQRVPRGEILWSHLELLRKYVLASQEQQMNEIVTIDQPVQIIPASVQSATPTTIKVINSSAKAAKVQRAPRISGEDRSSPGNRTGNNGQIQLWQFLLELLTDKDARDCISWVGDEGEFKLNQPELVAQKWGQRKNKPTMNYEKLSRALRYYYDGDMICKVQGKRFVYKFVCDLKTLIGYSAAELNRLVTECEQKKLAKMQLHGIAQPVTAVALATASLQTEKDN
As to conditions: protein: recombinant; tags: N-terminal GST; dsDNA, one strand shown. The method in brief: as §1

A further assay has as its target T4, ERG (Homo sapiens, UniProt P11308 1-479).
T4 sequence: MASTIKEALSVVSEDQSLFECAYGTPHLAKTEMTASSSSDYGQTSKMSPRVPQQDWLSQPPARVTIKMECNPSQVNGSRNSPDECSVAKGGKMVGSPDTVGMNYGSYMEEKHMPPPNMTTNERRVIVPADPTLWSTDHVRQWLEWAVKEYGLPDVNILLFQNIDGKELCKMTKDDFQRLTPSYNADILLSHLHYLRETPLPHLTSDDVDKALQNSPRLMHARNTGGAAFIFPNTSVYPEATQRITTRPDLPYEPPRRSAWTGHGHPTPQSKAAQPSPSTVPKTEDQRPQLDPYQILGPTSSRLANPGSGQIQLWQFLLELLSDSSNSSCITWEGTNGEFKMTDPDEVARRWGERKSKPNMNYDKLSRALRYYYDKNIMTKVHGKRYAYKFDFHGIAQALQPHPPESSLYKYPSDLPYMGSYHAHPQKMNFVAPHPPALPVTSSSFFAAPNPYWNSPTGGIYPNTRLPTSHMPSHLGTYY
As to conditions: protein: recombinant; tags: N-terminal GST; dsDNA, one strand shown. The method in brief: as §1

Another assay has as its target ELF1 (Homo sapiens, UniProt P32519 1-619). As to conditions: protein: recombinant; tags: N-terminal GST; dsDNA, one strand shown. The method in brief:
as §1

A further assay has as its target T5, EHF (Homo sapiens, UniProt Q9NZC4 1-300).
T5 sequence: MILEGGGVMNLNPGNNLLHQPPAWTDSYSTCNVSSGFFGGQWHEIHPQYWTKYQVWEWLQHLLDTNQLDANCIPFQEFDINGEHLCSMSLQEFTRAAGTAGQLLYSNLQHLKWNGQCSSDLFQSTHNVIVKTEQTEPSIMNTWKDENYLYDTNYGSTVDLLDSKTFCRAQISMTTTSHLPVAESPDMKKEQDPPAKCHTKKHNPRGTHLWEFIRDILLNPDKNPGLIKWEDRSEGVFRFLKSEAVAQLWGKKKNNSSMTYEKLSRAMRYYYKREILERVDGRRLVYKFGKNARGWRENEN
As to conditions: protein: recombinant; tags: N-terminal GST; dsDNA, one strand shown. The method in brief:
as §1

The target of the next assay is SPI1 (Homo sapiens, UniProt P17947 1-270). The following applies: protein: recombinant; tags: N-terminal GST; dsDNA, one strand shown. The method in brief: as §1
For the next assay, the target named is SPIB (Homo sapiens, UniProt Q01892 1-262). The following applies: protein: recombinant; tags: N-terminal GST; dsDNA, one strand shown. The method in brief:
as §1

The next assay concerns the target T6, ELK3 (Homo sapiens, UniProt P41970 1-407).
T6 sequence: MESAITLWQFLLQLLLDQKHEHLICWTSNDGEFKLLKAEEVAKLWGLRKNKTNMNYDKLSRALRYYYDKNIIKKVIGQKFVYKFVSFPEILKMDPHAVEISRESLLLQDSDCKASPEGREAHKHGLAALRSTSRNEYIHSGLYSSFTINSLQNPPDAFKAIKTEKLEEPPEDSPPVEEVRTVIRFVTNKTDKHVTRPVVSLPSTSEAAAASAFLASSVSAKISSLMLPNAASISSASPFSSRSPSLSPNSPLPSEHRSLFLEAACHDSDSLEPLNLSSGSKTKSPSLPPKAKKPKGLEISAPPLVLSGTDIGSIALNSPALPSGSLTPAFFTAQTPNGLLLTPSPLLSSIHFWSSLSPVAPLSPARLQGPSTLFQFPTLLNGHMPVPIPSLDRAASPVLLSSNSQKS
The following applies: protein: recombinant; tags: N-terminal GST; dsDNA, one strand shown. The method in brief:
as §1

The next assay concerns the target T7, FEV (Homo sapiens, UniProt Q99581 1-238).
T7 sequence: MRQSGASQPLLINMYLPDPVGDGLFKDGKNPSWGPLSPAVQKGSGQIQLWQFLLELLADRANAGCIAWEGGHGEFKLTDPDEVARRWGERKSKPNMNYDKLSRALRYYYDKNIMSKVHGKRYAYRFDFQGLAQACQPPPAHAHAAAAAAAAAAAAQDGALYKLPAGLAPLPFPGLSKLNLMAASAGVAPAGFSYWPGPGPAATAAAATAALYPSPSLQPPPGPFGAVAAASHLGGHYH
As to conditions: protein: recombinant; tags: N-terminal GST; dsDNA, one strand shown. The method in brief: as §1

The next assay concerns the target ETV5 (Homo sapiens, UniProt P41161 1-510). As to conditions: protein: recombinant; tags: N-terminal GST; dsDNA, one strand shown. The method in brief: as §1
In a further assay the target is HSF1 (Homo sapiens, UniProt Q00613 1-529). The following applies: protein: recombinant; tags: N-terminal GST; chain copies: 3; dsDNA, one strand shown. The method in brief:
as §1

The next assay deals with T8, SPIC (Homo sapiens, UniProt Q8N5J4 1-248).
T8 sequence: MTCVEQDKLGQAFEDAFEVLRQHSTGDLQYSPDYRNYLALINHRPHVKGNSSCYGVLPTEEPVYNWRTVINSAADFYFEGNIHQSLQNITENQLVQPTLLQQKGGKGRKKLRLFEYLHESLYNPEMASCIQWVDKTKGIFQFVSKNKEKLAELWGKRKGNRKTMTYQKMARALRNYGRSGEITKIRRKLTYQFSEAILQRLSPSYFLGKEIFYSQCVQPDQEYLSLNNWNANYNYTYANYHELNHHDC
The following applies: protein: recombinant; tags: N-terminal GST; dsDNA, one strand shown. The method in brief: as §1

A further assay deals with ELF4 (Homo sapiens, UniProt Q99607 1-663). The following applies: protein: recombinant; tags: N-terminal GST; dsDNA, one strand shown. The method in brief:
as §1

Another assay concerns the target T9, ELK4 (Homo sapiens, UniProt P28324-2 1-405).
T9 sequence: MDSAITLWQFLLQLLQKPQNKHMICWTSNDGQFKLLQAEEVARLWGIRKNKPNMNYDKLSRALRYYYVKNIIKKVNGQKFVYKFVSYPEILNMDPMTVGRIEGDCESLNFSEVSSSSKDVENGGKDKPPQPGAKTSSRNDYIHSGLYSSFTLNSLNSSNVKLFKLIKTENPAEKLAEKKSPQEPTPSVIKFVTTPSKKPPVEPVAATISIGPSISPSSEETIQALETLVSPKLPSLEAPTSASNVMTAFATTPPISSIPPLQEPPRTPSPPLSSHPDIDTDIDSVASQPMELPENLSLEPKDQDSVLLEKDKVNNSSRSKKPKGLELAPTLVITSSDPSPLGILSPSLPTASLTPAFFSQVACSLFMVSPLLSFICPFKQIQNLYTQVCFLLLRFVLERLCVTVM
As to conditions: protein: recombinant; tags: N-terminal GST; dsDNA, one strand shown. The method in brief:
as §1

In the next assay the target is T10, ETV2 (Homo sapiens, UniProt O00321 1-342).
T10 sequence: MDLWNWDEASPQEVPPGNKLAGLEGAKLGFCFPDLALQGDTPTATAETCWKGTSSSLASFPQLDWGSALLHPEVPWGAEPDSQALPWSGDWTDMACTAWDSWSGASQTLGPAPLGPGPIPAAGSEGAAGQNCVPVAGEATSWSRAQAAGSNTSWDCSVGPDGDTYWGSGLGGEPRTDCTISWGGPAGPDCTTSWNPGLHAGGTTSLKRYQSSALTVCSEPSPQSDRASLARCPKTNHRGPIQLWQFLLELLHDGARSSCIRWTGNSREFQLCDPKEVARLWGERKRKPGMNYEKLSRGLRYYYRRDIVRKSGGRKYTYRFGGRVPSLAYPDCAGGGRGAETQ
As to conditions: protein: recombinant; tags: N-terminal GST; dsDNA, one strand shown. The method in brief:
as §1

Another assay addresses T11, ELF3 (Homo sapiens, UniProt P78545 1-371).
T11 sequence: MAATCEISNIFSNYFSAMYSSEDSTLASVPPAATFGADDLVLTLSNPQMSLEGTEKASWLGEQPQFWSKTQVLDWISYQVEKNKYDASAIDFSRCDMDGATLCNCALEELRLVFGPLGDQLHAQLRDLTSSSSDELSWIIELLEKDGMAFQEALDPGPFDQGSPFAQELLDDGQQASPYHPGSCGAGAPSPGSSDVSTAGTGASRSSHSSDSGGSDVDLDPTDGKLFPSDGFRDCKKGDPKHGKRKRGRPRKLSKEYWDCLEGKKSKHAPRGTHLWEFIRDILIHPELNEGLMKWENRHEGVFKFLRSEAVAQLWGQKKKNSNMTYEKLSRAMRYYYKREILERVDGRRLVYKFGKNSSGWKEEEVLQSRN
The following applies: protein: recombinant; tags: N-terminal GST; dsDNA, one strand shown. The method in brief: as §1

Another assay addresses CRX (Homo sapiens, UniProt O43186 1-299). The following applies: protein: recombinant; tags: N-terminal GST; dsDNA, one strand shown. The method in brief: as §1
A further assay has as its target ETV1 (Homo sapiens, UniProt P50549 1-477). As to conditions: protein: recombinant; tags: N-terminal GST; dsDNA, one strand shown. The method in brief: as §1

ELF4, sequence (Q99607 whole entry): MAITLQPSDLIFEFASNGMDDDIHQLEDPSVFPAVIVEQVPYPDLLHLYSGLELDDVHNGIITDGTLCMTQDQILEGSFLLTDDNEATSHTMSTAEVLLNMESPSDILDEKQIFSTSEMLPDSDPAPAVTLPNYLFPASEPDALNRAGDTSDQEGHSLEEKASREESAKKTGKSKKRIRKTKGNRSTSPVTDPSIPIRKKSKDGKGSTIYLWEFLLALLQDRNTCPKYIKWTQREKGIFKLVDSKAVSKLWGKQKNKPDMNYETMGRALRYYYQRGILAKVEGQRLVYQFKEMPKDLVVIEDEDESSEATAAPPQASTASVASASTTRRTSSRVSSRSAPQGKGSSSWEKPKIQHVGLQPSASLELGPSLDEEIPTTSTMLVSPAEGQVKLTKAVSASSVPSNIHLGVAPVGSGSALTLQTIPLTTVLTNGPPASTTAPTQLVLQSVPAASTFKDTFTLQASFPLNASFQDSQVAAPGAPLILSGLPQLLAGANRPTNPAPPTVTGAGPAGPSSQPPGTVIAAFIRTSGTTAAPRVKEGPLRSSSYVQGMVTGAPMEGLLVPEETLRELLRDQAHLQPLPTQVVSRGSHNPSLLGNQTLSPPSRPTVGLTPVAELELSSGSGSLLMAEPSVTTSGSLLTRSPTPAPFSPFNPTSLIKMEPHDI
ETV1, sequence (P50549 whole entry): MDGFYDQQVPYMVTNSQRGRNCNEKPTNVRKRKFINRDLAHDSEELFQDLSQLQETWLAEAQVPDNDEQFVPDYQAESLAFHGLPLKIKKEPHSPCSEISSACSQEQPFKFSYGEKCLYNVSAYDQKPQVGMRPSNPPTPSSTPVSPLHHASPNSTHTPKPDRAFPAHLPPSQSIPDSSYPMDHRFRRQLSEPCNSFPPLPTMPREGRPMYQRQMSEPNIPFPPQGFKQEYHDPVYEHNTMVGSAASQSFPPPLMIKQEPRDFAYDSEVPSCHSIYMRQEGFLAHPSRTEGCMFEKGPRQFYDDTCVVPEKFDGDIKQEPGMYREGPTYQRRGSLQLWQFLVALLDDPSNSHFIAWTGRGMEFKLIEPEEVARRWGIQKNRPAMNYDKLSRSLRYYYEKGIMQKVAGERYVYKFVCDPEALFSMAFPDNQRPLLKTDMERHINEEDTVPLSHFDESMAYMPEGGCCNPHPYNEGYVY
ETV5, sequence (P41161 whole entry): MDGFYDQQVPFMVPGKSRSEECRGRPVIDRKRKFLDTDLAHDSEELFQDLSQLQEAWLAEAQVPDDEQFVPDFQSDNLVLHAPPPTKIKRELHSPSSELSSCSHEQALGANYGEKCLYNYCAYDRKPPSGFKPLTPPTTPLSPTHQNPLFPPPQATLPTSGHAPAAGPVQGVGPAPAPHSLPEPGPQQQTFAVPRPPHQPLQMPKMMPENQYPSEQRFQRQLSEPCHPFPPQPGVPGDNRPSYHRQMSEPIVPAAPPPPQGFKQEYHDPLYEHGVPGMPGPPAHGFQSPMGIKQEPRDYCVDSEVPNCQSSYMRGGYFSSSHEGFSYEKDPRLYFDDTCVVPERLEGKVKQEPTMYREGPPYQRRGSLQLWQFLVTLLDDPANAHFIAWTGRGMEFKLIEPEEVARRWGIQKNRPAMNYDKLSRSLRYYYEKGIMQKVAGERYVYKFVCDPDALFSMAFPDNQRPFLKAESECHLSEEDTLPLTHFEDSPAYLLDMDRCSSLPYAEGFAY
SPIB, sequence (Q01892 whole entry): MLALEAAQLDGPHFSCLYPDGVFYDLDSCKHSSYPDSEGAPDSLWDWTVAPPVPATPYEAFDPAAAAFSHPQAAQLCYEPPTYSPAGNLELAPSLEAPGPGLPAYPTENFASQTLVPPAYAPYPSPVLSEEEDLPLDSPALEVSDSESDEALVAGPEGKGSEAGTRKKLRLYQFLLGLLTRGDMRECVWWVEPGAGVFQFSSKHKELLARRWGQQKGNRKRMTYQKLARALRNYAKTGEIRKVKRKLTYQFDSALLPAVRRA
HSF1, sequence (Q00613 whole entry): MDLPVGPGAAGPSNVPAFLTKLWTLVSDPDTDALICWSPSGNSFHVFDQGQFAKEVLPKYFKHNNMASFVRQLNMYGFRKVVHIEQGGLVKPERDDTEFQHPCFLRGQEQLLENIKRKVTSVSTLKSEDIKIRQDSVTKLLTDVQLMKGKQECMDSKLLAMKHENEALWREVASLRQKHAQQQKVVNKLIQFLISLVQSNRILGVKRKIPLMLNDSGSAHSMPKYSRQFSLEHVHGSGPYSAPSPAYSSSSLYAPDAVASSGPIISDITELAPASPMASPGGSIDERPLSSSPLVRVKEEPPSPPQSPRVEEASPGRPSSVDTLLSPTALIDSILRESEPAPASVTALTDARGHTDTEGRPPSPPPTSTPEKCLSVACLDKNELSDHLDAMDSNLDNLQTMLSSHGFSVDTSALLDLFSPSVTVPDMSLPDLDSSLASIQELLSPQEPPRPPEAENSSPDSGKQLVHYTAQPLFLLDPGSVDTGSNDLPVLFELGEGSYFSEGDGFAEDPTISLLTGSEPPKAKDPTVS
CRX, sequence (O43186 whole entry): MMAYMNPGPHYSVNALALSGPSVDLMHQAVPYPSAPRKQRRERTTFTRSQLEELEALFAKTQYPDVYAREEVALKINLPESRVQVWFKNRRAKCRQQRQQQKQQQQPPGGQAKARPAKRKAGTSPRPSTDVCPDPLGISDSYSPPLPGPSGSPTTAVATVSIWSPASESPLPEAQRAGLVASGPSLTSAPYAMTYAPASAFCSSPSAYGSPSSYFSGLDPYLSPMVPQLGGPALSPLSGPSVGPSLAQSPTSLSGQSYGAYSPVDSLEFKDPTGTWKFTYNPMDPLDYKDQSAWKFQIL
ELF1, sequence (P32519 whole entry): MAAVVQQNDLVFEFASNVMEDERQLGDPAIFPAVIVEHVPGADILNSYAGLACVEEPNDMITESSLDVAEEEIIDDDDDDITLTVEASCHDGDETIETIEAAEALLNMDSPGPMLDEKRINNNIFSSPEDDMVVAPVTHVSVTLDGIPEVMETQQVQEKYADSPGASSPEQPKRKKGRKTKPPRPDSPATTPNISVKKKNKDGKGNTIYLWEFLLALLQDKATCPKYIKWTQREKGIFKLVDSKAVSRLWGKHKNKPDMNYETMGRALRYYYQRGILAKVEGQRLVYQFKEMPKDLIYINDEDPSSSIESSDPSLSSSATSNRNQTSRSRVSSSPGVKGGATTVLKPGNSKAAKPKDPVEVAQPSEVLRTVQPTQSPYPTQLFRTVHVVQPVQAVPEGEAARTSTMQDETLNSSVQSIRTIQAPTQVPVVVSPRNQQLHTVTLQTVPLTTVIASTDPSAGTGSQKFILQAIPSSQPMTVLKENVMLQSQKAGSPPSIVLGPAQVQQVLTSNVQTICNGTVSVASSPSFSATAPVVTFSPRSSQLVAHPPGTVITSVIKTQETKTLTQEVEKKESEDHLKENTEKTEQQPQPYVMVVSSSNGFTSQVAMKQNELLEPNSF

For AGCATT, the binding signal in the assay with FLI1 was 1.12 fold enrichment (6-mer frequency, TF over GST control); with ELK1, 1.13 fold enrichment (6-mer frequency, TF over GST control); with GABPA, 1.11 fold enrichment (6-mer frequency, TF over GST control); with ERG, 1.09 fold enrichment (6-mer frequency, TF over GST control); in the assay with ELF1, 1.1 fold enrichment (6-mer frequency, TF over GST control); in the assay with EHF, 1.08 fold enrichment (6-mer frequency, TF over GST control). Also, the binding signal in the assay with SPI1 was 1.03 fold enrichment (6-mer frequency, TF over GST control); with SPIB, 1.05 fold enrichment (6-mer frequency, TF over GST control); with ELK3, 1.07 fold enrichment (6-mer frequency, TF over GST control); with FEV it was 1.11 fold enrichment (6-mer frequency, TF over GST control); with ETV5 it was 1.03 fold enrichment (6-mer frequency, TF over GST control); in the assay with HSF1, 1.2 fold enrichment (6-mer frequency, TF over GST control). Moreover, the binding signal with SPIC is 1.03 fold enrichment (6-mer frequency, TF over GST control); with ELF4, 1.11 fold enrichment (6-mer frequency, TF over GST control); with ELK4 it was 1.08 fold enrichment (6-mer frequency, TF over GST control); with ETV2, 1.06 fold enrichment (6-mer frequency, TF over GST control); in the assay with ELF3, 1.22 fold enrichment (6-mer frequency, TF over GST control); in the assay with CRX, 1.32 fold enrichment (6-mer frequency, TF over GST control). The binding signal with ETV1 was 1.13 fold enrichment (6-mer frequency, TF over GST control).
